# HEK293 tox: cytotoxicity in counter-screen for GLP-1R inverse agonists | Potency, µM (highest dose often 38.3 µM), for the others: top-dose activity change, negative = inhibition, actives largely listed as inhibitors | AID 624418 | actives 0.13% (n = 410,000) | HEK293 cAMP-luciferase reporter cells, luminescence, 24 h;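 further: loss of luciferase light is scored as toxicity; potency means the concentration at half of the fitted maximal effect; on the % scale 0 is the no-effect control and ±100 the full control effect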
#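 Step one: seed cells (200 cells/uL, DMEM with 10% Nu serum, 1% pen-strep). Step two: 12-hour incubation at 37 deg C. Step three: pin 23 nL compound, incubate 24 hr. Step four: add luciferase reagent, read luminescence 12 min later.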
# GLP1R inv ag: acts as inverse agonist at human GLP-1 receptor; P43220; HEK293 GLP-1R CRE-luciferase, luminescence, 24 h; GLP-1R form is constitutively active; Potency, µM (top dose mostly 38.3 µM), inactives show top-dose activity change, negative = inhibition, actives largely listed as inhibitors; actives 1.6% (n = 410,000); further: potency means the concentration at half of the fitted maximal effect; on the % scale 0 is the no-effect control and ±100 the full control effect; nearly all actives have a fitted effect of over 55% in size
#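 Assay principle: reduced luminescence from a cAMP-responsive reporter in HEK293 cells co-expressing a constitutively active GLP-1R. Conditions: 24 hr compound incubation, 37 deg C, 5% CO2.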
# GLP1R ag: GLP-1 receptor (human) agonism; P43220; HEK293 GLP-1R CRE-luciferase, luminescence, 4-6 h; cells express a hypersensitive GLP-1R form; Potency, µM (doses to about 45.6 µM), for the others: at the highest dose activation, usual class: activators; actives 0.007% (n = 380,000); further: potency means the concentration at half of the fitted maximal effect; % of control where 0% means no effect
# ClpP mod: qHTS Assay for Activators of ClpP. actives 1.9% (n = 340,000). purified B. subtilis ClpP, FRET peptide cleavage, 20 min. Potency, µM (highest dose often 57.5 µM), inactives show at the top dose activity change, negative = active. ATP-dependent Clp protease proteolytic subunit (Bacillus subtilis (strain 168)), P80244; active means well fitted falling curve with a large enough effect; inconclusive means small, poorly fitted or top-dose-only effect; inactive means no such curve, though single readings can be large or run the other way; further: potency means the concentration at half of the fitted maximal effect; the source files actives as falling curves though it sought activators and does not explain the sign; nearly all actives have a fitted effect of over 65% in size
# Target sequence (P80244 whole entry, looked up): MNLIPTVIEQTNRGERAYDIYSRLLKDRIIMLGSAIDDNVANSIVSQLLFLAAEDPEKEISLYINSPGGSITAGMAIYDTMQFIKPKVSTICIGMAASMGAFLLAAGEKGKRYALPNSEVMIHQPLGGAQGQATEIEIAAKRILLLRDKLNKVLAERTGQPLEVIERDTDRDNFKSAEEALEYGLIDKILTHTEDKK
#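 Purified B. subtilis ClpP, 10 microg/mL final in Tris/HCl pH8 with KCl, BSA, glycerol and Tween-20, cleaved an Abz/nitrotyrosine-quenched decapeptide. Fluorescence (ex 320, em 430) was read at 0 and 20 min at room temperature. Delta was normalized to 5.8 microM ADEP and DMSO/no-enzyme controls.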
# LDHA block: LDHA (human) enzyme inhibition | purified LDHA, NADH/diaphorase-resazurin fluorescence; stronger effect = lower value | activity change, % (values are at about 110 or 230 µM) | actives 0.15% (n = 480,000); in the data active means activity change below about -30%; inconclusive means mostly about -25% to -30%;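 further: plate controls were DMSO wells for no effect and wells without enzyme for full effect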
#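 Resorufin fluorescence (ex540/em590), read at 0 and 20 min after diaphorase/resazurin addition, reports the NADH left after a 5 min room-temperature reaction of 2 nM human LDH5 with 0.06 mM NADH and 0.2 mM pyruvate.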
# p53 reactivator: re-activators of mutant p53; H1299 p53-A138V BP100-luciferase reporter, luminescence, 24 h; Potency, µM (highest dose often 92.2 µM), without a hit: at the highest dose activity change, positive = activation, most hits filed as activators; actives 0.063% (n = 320,000); AID 504706; further: potency means the concentration at half of the fitted maximal effect; % of control where 0% means no effect; nearly all actives have a fitted effect of over 45% in size
#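 H1299 (p53-null), stable ts p53-A138V + BP100-Luc; 1000 cells/well, Opti-MEM/10% FBS; cpd 4 pt, 1:5; 24 h, 37 deg C, 5% CO2; detection reagent 10 min RT; luminescence.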
# ClpP validation: validation of B. subtilis ClpP protease hits (inhibitors) | shares compounds with ClpP mod | purified B. subtilis ClpP, FRET-FV substrate cleavage, 20 min | Potency, µM (titrated, usually from 57.5 µM), for inactives: at the highest dose activity change, negative = inhibition, hits mostly inhibitors | actives 40% (n = 470); further: potency means the concentration at half of the fitted maximal effect; on the % scale 0 is the no-effect control and ±100 the full control effect; nearly all actives have a fitted effect of over 70% in size
# Active calls of the source: *; i = inactive; ? = inconclusive; / = no result shown. Hits are enriched below; roughly 2.9% of the tested compounds scored in any of these assays. Unless noted, the call rests on the fitted dose curve; in most records, active means well fitted curve in the direction sought with a large enough effect; inconclusive means small, poorly fitted or top-dose-only effect, or another doubt; inactive means no such curve, though single readings can be large; an effect the other way counts as inactive or inconclusive.
SMILES,HEK293 tox,GLP1R inv ag,GLP1R ag,ClpP mod,LDHA block,p53 reactivator,ClpP validation
COC(=O)c1ccccc1NC(=O)Nc1ccc(C)cn1,-9.9%,28.7%,3.7%,/,-5.1,10.3%,/
c1cncc(-c2nnc(-c3ccco3)o2)c1,4.9%,0.0%,15.2%,3.55µM*,-1.6,8.8%,24.3µM*
Cc1ccc(C(=O)c2ccccc2)cc1C,/,/,/,/,8.5,/,/
O=S(=O)(Nc1cccc(-c2cn3cccnc3n2)c1)c1ccc(Cl)cc1,-0.9%,8.2%,4.4%,7.08µM*,0.0,-5.0%,24.3µM*
CCCOc1ccc(Cn2c(=O)oc3ccc(C)cc32)cc1OC,-15.1%,?,13.0%,240.3%,-3.9,-13.8%,-0.6%
Fc1cc2nc(-c3ccncc3)[nH]c2cc1F,-5.3%,-0.9%,23.4%,3.16µM*,-15.9,28.9%,17.2µM*
Cc1nc2ccccn2c1C(=O)Nc1ccc2c(c1)OCCO2,-14.3%,-16.0%,-19.4%,?,-0.1,?,-1.6%
CN(c1ccccc1C(=O)NC1CC2CCC1C2)S(=O)(=O)c1ccccc1 (configuration not stated),10.2%,24.0%,-0.3%,7.94µM*,-7.1,-17.1%,-2.5%
CNC(=S)NNC(=O)c1ccc(C(C)(C)C)cc1,-9.5%,-14.3%,-3.3%,5.9%,-4.8,4.8%,/
CC(C)(C)NC(=O)C(c1ccc(-c2ccccc2)cc1)n1c(=O)c(-c2cc3ccccc3[nH]2)nc2ccccc21 (configuration not stated),493.2%,?,/,62.6%,-5.2,/,20.0%
Cc1cc(C)n2nc(-c3sccc3-n3c(C)ccc3C)cc2n1,1.9%,?,16.1%,35.5%,-4.6,?,?
COc1ccccc1NC(=O)Nc1nc(CC(=O)NCc2c(F)cccc2F)cs1,?,?,7.6%,0.9%,-3.3,-1.3%,/
COC(=O)CN1CCN(C(=O)c2ccc(F)cc2)c2ccccc2C1,22.5%,11.6%,2.0%,176.1%,-5.3,-1.6%,0.6%
O=C(Nc1ccccc1-c1nc2ccccc2s1)c1ccc(Br)o1,-14.6%,0.3%,4.1%,-2.8%,-2.0,-0.1%,/
CCOC(=O)c1c(C)n(C(=O)c2ccco2)c(=O)n1C(=O)c1ccco1,-0.5%,0.0%,-2.0%,0.1%,-3.0,5.3%,/
O=C1Cc2cc(S(=O)(=O)N3CCNCC3)ccc2N1,-3.4%,21.1%,-1.7%,104.3%,20.5,4.9%,5.9%
CCCOc1ccc(C2C(=O)N(C3CCCCCC3)CC(=O)N2Cc2ccc(OC)cc2)cc1OC (configuration not stated),6.9%,10.9%,/,-1.6%,-11.1,/,/
CN1C(=O)C2(OCC(C)([N+](=O)[O-])CO2)c2ccccc21 (configuration not stated),-0.6%,-8.3%,13.1%,/,-2.3,3.1%,/
Oc1ccc(/C=N/NC(=S)NCc2ccco2)cc1,-12.1%,6.9%,-0.4%,-6.2%,-2.8,-1.9%,/
Cc1ccc(-c2cc(C(=O)NCc3ccccc3Cl)c3ccccc3n2)cc1C,13.9%,4.9%,/,4.47µM*,-11.9,/,27.3µM*
COc1ccc(-c2csc(NC(CO)c3nc4ccccc4n3Cc3ccc(C)cc3)n2)cc1 (configuration not stated),4.4%,-0.4%,19.3%,-3.1%,-1.1,/,/
